Mcl-1 Bim block: inhibitors of Bim-Mcl-1 interaction, human; Q07820; Bead-based flow cytometry, Bim peptide-Mcl-1 binding; inhibition, % at 10 µM; actives 0.1% (n = 190,000); AID 1009; in the data active = inhibition above about 40%;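 note: 0% = no compound tracer wells and 100% = peptide blocker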
GLD-1 RNA inh: GLD-1-TGE RNA interaction inhibition (C. elegans). purified GLD-1 + fluorescein TGE RNA, fluorescence polarization. actives 0.44% (n = 320,000). inhibition, % at 5.96 µM;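 active = percent inhibition above a per-plate cutoff, the plate mean of test compounds plus 3 SD, cut at about 30% in these data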;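 note: 0% = DMSO wells with GLD-1 and probe and 100% = wells lacking GLD-1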
Target sequence (Q17339 whole entry, looked up): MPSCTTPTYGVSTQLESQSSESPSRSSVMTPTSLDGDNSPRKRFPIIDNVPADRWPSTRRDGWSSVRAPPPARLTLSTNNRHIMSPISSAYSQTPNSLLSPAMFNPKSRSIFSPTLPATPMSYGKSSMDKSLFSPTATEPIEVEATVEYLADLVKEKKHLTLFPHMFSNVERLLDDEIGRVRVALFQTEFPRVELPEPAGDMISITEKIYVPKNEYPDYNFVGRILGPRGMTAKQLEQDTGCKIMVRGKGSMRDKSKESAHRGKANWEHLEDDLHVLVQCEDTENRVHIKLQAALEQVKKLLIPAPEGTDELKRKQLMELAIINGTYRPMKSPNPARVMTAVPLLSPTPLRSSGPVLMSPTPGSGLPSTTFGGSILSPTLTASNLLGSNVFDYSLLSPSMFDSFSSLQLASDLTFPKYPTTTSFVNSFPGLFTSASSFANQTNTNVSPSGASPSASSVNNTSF
BCLXL inh: Bcl-xL (human) inhibition; Q07817; GST-Bcl-xL / FITC-Bim BH3 peptide fluorescence polarization; inhibition, % at 10.9 µM; actives 0.7% (n = 320,000); AID 2129;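 active = inhibition above the mean of all tested compounds plus 3 SD, cutoff set per campaign, cut at about 30% in these data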;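 note: 0% = DMSO wells and 100% = unlabeled Bim-BH3 peptide competitor; inhibitors lower millipolarization by displacing the labeled peptide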
Target sequence (Q07817 whole entry, looked up): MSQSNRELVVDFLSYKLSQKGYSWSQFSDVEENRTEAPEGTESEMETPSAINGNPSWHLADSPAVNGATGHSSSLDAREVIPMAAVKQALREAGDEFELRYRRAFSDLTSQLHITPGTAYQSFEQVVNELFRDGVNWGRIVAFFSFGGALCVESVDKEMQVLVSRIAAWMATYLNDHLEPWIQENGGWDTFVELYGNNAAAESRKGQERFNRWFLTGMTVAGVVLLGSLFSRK
MCL1 BIM primary: disrupts human MCL1 binding to BIM-BH3 peptide. Q07820. GST-MCL1 / FITC-Bim-BH3 fluorescence polarization. inhibition, % at 10.9 µM. actives 0.68% (n = 320,000);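 active = inhibition above the mean inhibition of all tested compounds plus 3 SD, set per campaign, cut at about 40% in these data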;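 note: 0% = DMSO wells and 100% = unlabeled Bim-BH3 peptide control; higher means more loss of mP so more displacement of Bim peptide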
Mcl1 Noxa PPI: Mcl-1/Noxa interaction inhibition. Q07820. actives 1.5% (n = 220,000). TR-FRET Mcl-1/Noxa peptide binding, 2 h. AID 1022. inhibition, % at 21.7 µM;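 active = compounds that cut the protein-peptide binding signal by more than 50% relative to plate controls in a single-dose test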;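 note: His-tagged Mcl-1 with rhodamine Noxa BH3 peptide and terbium anti-His antibody; 0% = Mcl-1 plus Noxa peptide wells and 100% = peptide-only wells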
Mcl1-Bid inh: Mcl-1/Bid interaction inhibition. Q07820. TR-FRET Mcl-1/Bid-Dy647 peptide binding, 1536-well. inhibition, % at 21.7 µM. actives 0.97% (n = 220,000). AID 1021;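 active = compounds that cut the binding signal by more than half at the single screening dose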;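 note: His-tagged Mcl-1 with europium anti-His antibody binding Bid BH3 peptide; 0% = Mcl-1 plus peptide wells and 100% = peptide-only wells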
BCLXL inh confirm: counter-screen for MCL1 inhibitors: confirmation of human Bcl-xL inhibitors; shares compounds with MCL1 BIM primary; GST-Bcl-xL / FITC-Bim BH3 peptide FP binding; inhibition, % at 10.9 µM; actives 54% (n = 1,700); AID 2166;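 active = inhibition above a cutoff equal to the mean inhibition of all tested compounds plus 3 SD, cut at about 30% in these data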;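 note: 0% = DMSO wells and 100% = unlabeled Bim BH3 control peptide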
MCL1 BIM confirm: MCL1-BIM-BH3 interaction inhibition, confirmation. GST-MCL1 / FITC-Bim-BH3 fluorescence polarization. AID 2168. actives 61% (n = 1,700). shares compounds with MCL1 BIM primary. inhibition, % at 10.9 µM;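 active = inhibition above the average of all tested compounds plus 3 SD, cut at about 40% in these data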;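 note: 0% = DMSO wells and 100% = unlabeled Bim-BH3 control peptide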
* marks the source's active call; other numbers are inactive results; x = no result shown; + = active, no number. Compounds with a hit are over-represented: about 2.3% of the library has one in this group of screens.

SMILES	Mcl-1 Bim block	GLD-1 RNA inh	BCLXL inh	MCL1 BIM primary	Mcl1 Noxa PPI	Mcl1-Bid inh	BCLXL inh confirm	MCL1 BIM confirm
O=C(NCC1CCCO1)C(=O)N/N=C/c1cccc(Cl)c1 (stereo unspecified)	x	0.2	-3.8	-9.1	x	x	x	x
O=C(O)c1ccc(CP(=O)(c2ccccc2)c2ccccc2)cc1	x	1.0	5.7	10.2	x	x	x	x
Brc1ccc(C2Nc3cccc4cccc(c34)N2)o1	-1.0	20.4	50.8*	54.5*	65.1*	-1.3	22.9	28.5
Cc1cc(C)c(C#N)c(N2CCN(CCOc3ccc(Cl)cc3)CC2)n1	0.0	5.5	11.4	3.0	4.2	-24.6	x	x
CCC(C)[C@H](NC(=O)C1CC(=O)N(c2ccc3c(c2)OCO3)C1)C(=O)NC1CCCCC1 (stereo partly specified)	x	38.0*	54.3*	59.6*	x	x	59.6*	77.7*
O=C(COC(=O)c1cnccn1)Nc1ncc(C(F)(F)F)cc1Cl	x	12.3	x	x	x	x	x	x
O=c1nc(/C=C/c2ccc(-c3ccc(F)cc3)o2)cc(C(F)(F)F)[nH]1	13.0	-10.6	11.4	43.7*	14.3	-16.9	40.1*	21.6
O=C(O)c1cccc(N2C(=O)c3cc([N+](=O)[O-])cc4cc([N+](=O)[O-])cc(c34)C2=O)c1	x	1.8	14.9	46.9*	x	x	21.4	45.3*
CCNc1ccccc1CP(=O)(c1ccccc1)c1ccccc1O (stereo unspecified)	x	+	+	+	x	x	30.0	17.8
COc1cc(CNc2ncnc3c2[nH]c2ccc(C)cc23)cc(OC)c1	x	4.5	-0.4	-5.9	32.0	-2.7	x	x
C/C(O)=c1/ccc2cccc3nc(C)nc1c23	3.0	22.0	70.9*	61.2*	1.4	-27.6	62.4*	56.8*
O=C(CNC(=O)c1sc2ccccc2c1Cl)NCc1cccc(C(F)(F)F)c1	x	1.9	6.5	-3.7	x	x	x	x
CCOC(=O)COn1c(=O)c(-c2ccc(OC)c(OC)c2)[n+]([O-])c2ccccc21	-8.0	4.5	14.1	71.8*	34.8	0.6	18.4	13.2
CCc1n[nH]c(=S)n1/N=C/c1c(O)ccc2ccccc12	x	3.8	-33.1	-20.4	x	x	x	x
COc1ccc(/C=c2\s/c(=C/C(=O)c3ccc(C)cc3)[nH]c2=O)c(OC)c1	0.0	-36.3	102.6*	105.4*	9.1	-21.5	87.5*	97.3*
O=C1c2ccccc2-c2onc3c(N4CCN(CCO)CC4)cc(N4CCN(C(=O)c5ccco5)CC4)c1c23	x	12.2	63.4*	83.0*	x	x	53.1*	58.3*
COCc1cc(=O)n2[nH]c(N)nc2n1	x	6.6	3.9	11.3	6.4	-33.1	x	x
COc1ccccc1C(=O)N1CCN(CCNC(=O)C(=O)Nc2ccc(Br)c(C)c2)CC1	x	-0.6	3.8	3.4	x	x	x	x
O=C(NCc1ccco1)c1c2c(nc3ccccc13)CCC2	-3.0	10.0	21.8	58.0*	102.4*	-40.7	29.6	67.9*
CSc1nnc(N2C(=O)C(O)=C(C(=O)c3ccco3)C2c2ccccc2F)s1 (stereo unspecified)	x	86.3*	69.5*	79.8*	x	x	25.0	25.3
CSc1nnc(N2C(=O)C(O)=C(C(=O)c3ccco3)C2c2ccccc2)s1 (stereo unspecified)	x	54.3*	54.0*	53.5*	x	x	54.2*	69.6*
Cn1cc(S(=O)(=O)N2CCCC2)cc1C(=O)O	x	-0.1	x	x	x	x	x	x
O=C(NN1C(=O)/C(=C/C=C/c2ccccc2)SC1=S)c1ccncc1	3.0	-46.8	-49.8	-78.9	14.2	-5.0	x	x
CS(=O)(=O)c1ccc(Cl)c(NC(=O)CNC(=O)c2ccc3c(c2)OCO3)c1	x	-3.0	x	x	x	x	x	x
CN(CC(=O)Nc1ccccc1Br)CC(=O)Nc1ccccc1C(F)(F)F	x	8.6	1.5	-0.1	x	x	x	x
SMILES	Mcl-1 Bim block	GLD-1 RNA inh	BCLXL inh	MCL1 BIM primary	Mcl1 Noxa PPI	Mcl1-Bid inh	BCLXL inh confirm	MCL1 BIM confirm
CC1=NN(c2cccc(C(=O)O)c2)C(=O)/C1=C\C=C\c1ccco1	0.0	-1.6	26.4	80.8*	98.0*	-16.3	30.3*	68.5*
COc1ccc(NC(=O)CSc2nnc(-c3ccco3)c(-c3ccco3)n2)cc1OC	x	-0.6	10.7	8.4	x	x	x	x
Cc1occc1C(=O)N1CCN(S(=O)(=O)c2ccccc2)CC1	x	2.6	3.3	5.8	x	x	x	x
COc1ccc(OC)c2[nH]c(=O)c(CCNS(=O)(=O)c3ccc(Cl)cc3)cc12	-2.0	-10.8	1.3	44.2*	11.5	-9.3	6.3	3.4
O=C(Nc1ccccc1C(=O)O)C1=NN=CC1	x	-1.2	6.8	7.1	x	x	x	x
CN1CCc2c(C#N)c(N3CCCCC3)nc(NCc3ccccc3)c2C1	4.0	17.9	15.3	19.9	22.4	-76.2	x	x
CCOc1ccc(/C=C2\CCCc3c2nc2ccccc2c3C(=O)O)cc1OC	x	150.0*	176.4*	+	x	x	183.4*	+
Cn1c(=O)c(NCCc2ccccc2)c2c3c(cccc31)C(=O)c1ccccc1-2	2.0	+	+	+	-272.4	-4.0	+	+
Cc1ccc(CN2CC(C(=O)NCC(=O)Nc3c(C)cccc3C)CC2=O)cc1 (stereo unspecified)	x	7.2	1.5	3.5	x	x	x	x
O=C1/C(=C/c2ccco2)Oc2c1ccc(O)c2CN1CCCCC1	1.0	33.9*	78.7*	127.8*	53.9*	-13.4	131.6*	148.5*
NC(=O)Nc1ccc(C(=O)OCC(=O)Nc2cccc(S(=O)(=O)NC3=NCCCCC3)c2)cc1	x	4.7	-1.3	-2.9	13.1	-10.7	x	x
CC(OC(=O)Cn1cnc2c1c(=O)n(C)c(=O)n2C)C(=O)Nc1ccc(Cl)cc1 (stereo unspecified)	x	0.5	-0.3	-1.4	x	x	x	x
CCCC1=NN2C(=N)/C(=C\c3cc(C)n(Cc4ccccc4)c3C)C(=O)N=C2S1	x	-5.9	-4.6	6.7	-0.8	-16.0	x	x
COc1cc(O)c(C(C)=O)c(CC(=O)O)c1	x	12.9	12.9	40.9*	15.4	-108.5	20.2	34.5
Cn1c(SCC(=O)Nc2nncs2)nnc1C1CC1	x	8.9	14.5	46.1*	x	x	11.2	28.8
CC1CCN(Cc2c(O)ccc3c2O/C(=C\c2ccco2)C3=O)CC1	2.0	68.4*	122.5*	149.1*	56.0*	-11.7	118.6*	139.8*
CC(=O)Nc1ccc(Nc2c3c4c(cccc4n(C)c2=O)C(=O)c2ccccc2-3)cc1	-2.0	169.0*	+	+	22.9	3.0	181.4*	+
CCOc1ccc(CCNC(=O)C2CCCN(c3ncnc4c3nc3n4CCCCC3)C2)cc1 (stereo unspecified)	x	2.9	0.6	1.4	x	x	x	x

Assay outcomes (PubChem BioAssay)
